# Results published in PubChem BioAssay (NCI).
# Compounds without any hit were thinned out: in the full panel of roughly 83,000, 20% have a hit.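 Values shown are percent growth following 48 h exposure of cells in 96-well plates to a single concentration of compound; below 10 was considered active.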 Active and inactive are the calls of the source.
# Tested on: OVCAR-4 ovarian
# Assay: NCI-60 one-dose screen, 48 h (100 = growth as untreated, 0 = no growth, -100 = all killed)
# Conditions: 10 µM unless noted
row,Structure (SMILES),growth
1,Nc1nc(N)nc(N2CCCCC2)n1,111% (inactive)
2,O=C1NCC2CCCC1C2 (centres undefined),103% (inactive)
3,Cc1cc(CO)c(O)c(CO)c1,122% (inactive)
4,C#CC(O)c1ccccc1 (centres undefined),105% (inactive)
5,COc1ccc(Br)c(C=O)c1,88.5% (inactive)
6,COC(c1ccc2c(c1)OCO2)C(C)Br (centres undefined),100% (inactive)
7,O=C(O)c1ccccc1Cc1ccc2c(c1)CCCC2,111% (inactive)
8,O=[N+]([O-])c1ccc(-c2nc(N(CCO)CCO)c3ccccc3n2)o1,-25.7% (active)
9,O=Cc1ccc(Cl)c(Cl)c1,95.8% (inactive)
10,CCC(C)C1CCC(O)CC1 (centres undefined),99.4% (inactive)
11,CC(C)c1ncc([N+](=O)[O-])n1C,117% (inactive)
12,COc1ccc(/C=C\C(=O)/C=C/c2ccc(OC)cc2)cc1,88.6% (inactive)
13,Nc1cc2c(cc1Cl)C(=O)c1ccccc1C2=O,9.39% (active)
14,Cc1ccc(Cc2ccc(C)cc2)cc1,109% (inactive)
15,N#C/C(=C\c1ccc2c(c1)OCO2)c1ccccc1,99.8% (inactive)
16,CCOC(=O)c1c[nH][nH]c1=O,101% (inactive)
17,O=c1[nH]c(=O)c2cc(Cl)cc(Cl)c2[nH]1,101% (inactive)
18,CC(=O)c1cc(O)ccc1O,108% (inactive)
19,Nc1ccn(C2CC(N)C(CO)O2)c(=O)n1 (centres undefined),86.7% (inactive)

row,Structure (SMILES),growth
1,CNc1ccccc1C(N)=O,109% (inactive)
2,Cn1c(=O)[nH]c2ccccc2c1=O,110% (inactive)
3,CCOC(=O)C(C#N)=C1CCN(C)CC1,119% (inactive)
4,NNC(=O)c1ccccc1N,106% (inactive)
5,COC(CCCl)c1ccc(Cl)cc1 (centres undefined),108% (inactive)
6,C=CCC(OC(C)=O)c1ccc(OC)c(OC)c1 (centres undefined),118% (inactive)
7,COc1ccc(C2CCCCC2=O)cc1 (centres undefined),103% (inactive)
8,O=[N+]([O-])c1c(Cl)ncnc1Cl,103% (inactive)
9,CCN(CC)c1ccc2nc3ccc(N=Nc4ccc(N(C)C)cc4)cc3[n+](-c3ccccc3)c2c1,-100% (active)
10,c1ccc2[nH]c(Cc3nc4ccccc4[nH]3)nc2c1,96.5% (inactive)
11,CC1=CC(=Nc2ccc(N(C)C)cc2)C=C(C)C1=O,45.2% (inactive)
12,N#CCCN1C(=O)CCC1C(=O)O (centres undefined),114% (inactive)
13,O=C(O)Cc1cccc2ccccc12,122% (inactive)
14,Cc1nc(C)c(C(=O)O)cc1C(=O)O,122% (inactive)
15,Clc1ccc(/C=C/c2ccccn2)cc1,62.3% (inactive)
16,N#CC1(O)CCCCC1,126% (inactive)
17,CCNc1ncnc2[nH]ncc12,108% (inactive)
18,CC12CCC3c4ccc(O)cc4CCC3C1CCC2=O (centres undefined),106% (inactive)

# Tested on: SK-OV-3 ovarian
# Assay: as above
# Conditions: 10 µM unless noted
row,Structure (SMILES),growth
1,Nc1nc(N)nc(N2CCCCC2)n1,106% (inactive)
2,O=C1NCC2CCCC1C2 (centres undefined),110% (inactive)
3,Cc1cc(CO)c(O)c(CO)c1,106% (inactive)
4,C#CC(O)c1ccccc1 (centres undefined),103% (inactive)
5,COc1ccc(Br)c(C=O)c1,103% (inactive)
6,COC(c1ccc2c(c1)OCO2)C(C)Br (centres undefined),83.1% (inactive)
7,O=C(O)c1ccccc1Cc1ccc2c(c1)CCCC2,111% (inactive)
8,O=[N+]([O-])c1ccc(-c2nc(N(CCO)CCO)c3ccccc3n2)o1,-4.36% (active)
9,O=Cc1ccc(Cl)c(Cl)c1,112% (inactive)
10,CCC(C)C1CCC(O)CC1 (centres undefined),109% (inactive)
11,CC(C)c1ncc([N+](=O)[O-])n1C,112% (inactive)
12,COc1ccc(/C=C\C(=O)/C=C/c2ccc(OC)cc2)cc1,104% (inactive)
13,Nc1cc2c(cc1Cl)C(=O)c1ccccc1C2=O,39.1% (inactive)
14,Cc1ccc(Cc2ccc(C)cc2)cc1,97.2% (inactive)
15,N#C/C(=C\c1ccc2c(c1)OCO2)c1ccccc1,87.3% (inactive)
16,CCOC(=O)c1c[nH][nH]c1=O,110% (inactive)
17,O=c1[nH]c(=O)c2cc(Cl)cc(Cl)c2[nH]1,118% (inactive)
18,CC(=O)c1cc(O)ccc1O,107% (inactive)
19,Nc1ccn(C2CC(N)C(CO)O2)c(=O)n1 (centres undefined),69.6% (inactive)

row,Structure (SMILES),growth
1,CNc1ccccc1C(N)=O,107% (inactive)
2,Cn1c(=O)[nH]c2ccccc2c1=O,108% (inactive)
3,CCOC(=O)C(C#N)=C1CCN(C)CC1,118% (inactive)
4,NNC(=O)c1ccccc1N,114% (inactive)
5,COC(CCCl)c1ccc(Cl)cc1 (centres undefined),106% (inactive)
6,C=CCC(OC(C)=O)c1ccc(OC)c(OC)c1 (centres undefined),126% (inactive)
7,COc1ccc(C2CCCCC2=O)cc1 (centres undefined),103% (inactive)
8,O=[N+]([O-])c1c(Cl)ncnc1Cl,104% (inactive)
9,CCN(CC)c1ccc2nc3ccc(N=Nc4ccc(N(C)C)cc4)cc3[n+](-c3ccccc3)c2c1,-8.27% (active)
10,c1ccc2[nH]c(Cc3nc4ccccc4[nH]3)nc2c1,126% (inactive)
11,CC1=CC(=Nc2ccc(N(C)C)cc2)C=C(C)C1=O,97.1% (inactive)
12,N#CCCN1C(=O)CCC1C(=O)O (centres undefined),145% (inactive)
13,O=C(O)Cc1cccc2ccccc12,103% (inactive)
14,Cc1nc(C)c(C(=O)O)cc1C(=O)O,104% (inactive)
15,Clc1ccc(/C=C/c2ccccn2)cc1,104% (inactive)
16,N#CC1(O)CCCCC1,93.6% (inactive)
17,CCNc1ncnc2[nH]ncc12,109% (inactive)
18,CC12CCC3c4ccc(O)cc4CCC3C1CCC2=O (centres undefined),117% (inactive)
